# Laboratory results: PubChem BioAssay
# Active and inactive are the calls of the source.
# Experiments:
# [1] = optical density shifts of acrAB sulA E. coli – strain DRC41, OD650, 48 h, E. coli filamentation inducer project, primary screen (AID 1152); details: higher = more signal, called active from +8 up or from −8 down;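 also: E. coli MC1000 strain DRC41 lacking acrAB efflux pump and sulA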
# [2] = probe aLefty1 binding on compound microarray – biochemical, small-molecule microarray, 635/667 nm fluorescence, primary screen (AID 1153); details: higher = more signal;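 also: score merges spot fluorescence with signal-to-noise ratio from the scanned slide images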
# [3] = plasmodial surface anion channel blockers, osmotic lysis – cell-based, P. falciparum Indochina, OD700, 1 h, primary screen (AID 1154); details: P. falciparum Indochina infected RBC osmotic lysis, higher = more signal, called active from +8 up or from −8 down
# [4] = plasmodial surface anion channel blockers, osmotic lysis – cell-based, P. falciparum Indochina, OD700, 2 h, primary screen (AID 1155);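 also: lysis reports solute entry through the parasite surface anion channel PSAC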; details: P. falciparum Indochina infected erythrocytes, higher = more signal, called active from +8 up or from −8 down
# [5] = changes in parasitized red cell lysis, either direction – P. falciparum Indochina, OD700, 3 h, PSAC antagonist project, primary screen (AID 1156); details: P. falciparum-infected erythrocytes, osmotic lysis, higher = more signal, called active from +8 up or from −8 down
# [6] = plasmodial surface anion channel blockers, osmotic lysis – cell-based, P. falciparum Indochina, OD700, 18 h, primary screen (AID 1157); details: P. falciparum Indochina infected erythrocytes, osmotic lysis OD700, 18 h; higher = more signal, called active from +8 up or from −8 down
# [7] = S6 kinase pathway phospho-S6 level changes – cell-based, A549, cytoblot, luminescence, serum-stimulated, primary screen (AID 1158); details: 5 h, higher = more signal;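 also: serum-stimulated A549 lung adenocarcinoma cells; signal is phosphorylated S6 detected by cytoblot immunostaining with HRP secondary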
# [8] = molecular target: NADPH oxidase 2 (Homo sapiens) (UniProt P04839); assay: compounds shifting NOX2 Amplex Red fluorescence – cell-based, HEK293-NOX2, PMA-stimulated, NOX inhibitor project, primary screen (AID 1159); details: 45 min, higher = more signal, called active from +8 up or from −8 down; also: test concentration not given here
# [9] = molecular target: NADPH oxidase 4 (Homo sapiens) (UniProt Q9NPH5); assay: compounds shifting NOX4 Amplex Red fluorescence – cell-based, HEK293-NOX4, tetracycline-induced, NOX inhibitor project, primary screen (AID 1160); details: HEK293-NOX4, Amplex Red H2O2 fluorescence, 45 min; higher = more signal, called active from +8 up or from −8 down
# [10] = molecular target: NADPH oxidase 5 (Homo sapiens) (UniProt Q96PH1); assay: compounds shifting NOX5 Amplex Red fluorescence – cell-based, HEK293-NOX5, NOX inhibitor project, primary screen (AID 1161); details: HEK293-NOX5, ionomycin, 45 min, higher = more signal
# Chain of NADPH oxidase 5 (Homo sapiens) (Q96PH1 whole entry, looked up): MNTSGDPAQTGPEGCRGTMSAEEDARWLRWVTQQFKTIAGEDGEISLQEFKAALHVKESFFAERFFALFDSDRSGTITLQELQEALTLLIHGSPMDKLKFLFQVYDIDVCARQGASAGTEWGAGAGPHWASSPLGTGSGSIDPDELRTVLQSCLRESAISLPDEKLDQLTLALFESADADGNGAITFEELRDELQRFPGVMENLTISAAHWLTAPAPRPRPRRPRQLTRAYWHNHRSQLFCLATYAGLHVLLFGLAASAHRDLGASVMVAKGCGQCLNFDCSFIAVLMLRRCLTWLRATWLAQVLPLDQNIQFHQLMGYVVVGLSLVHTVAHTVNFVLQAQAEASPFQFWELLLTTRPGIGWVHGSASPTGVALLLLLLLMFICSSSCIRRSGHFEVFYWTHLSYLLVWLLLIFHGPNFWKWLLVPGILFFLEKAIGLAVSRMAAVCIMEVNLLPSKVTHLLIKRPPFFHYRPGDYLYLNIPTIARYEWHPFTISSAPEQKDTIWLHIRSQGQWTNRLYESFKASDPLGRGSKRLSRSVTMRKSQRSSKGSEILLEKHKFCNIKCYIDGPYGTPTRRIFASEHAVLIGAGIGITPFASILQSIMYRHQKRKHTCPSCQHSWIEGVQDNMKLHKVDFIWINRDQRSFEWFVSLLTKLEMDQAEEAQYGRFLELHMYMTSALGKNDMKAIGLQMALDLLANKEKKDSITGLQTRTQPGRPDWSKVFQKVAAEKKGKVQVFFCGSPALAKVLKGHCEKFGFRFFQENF
# Chain of NADPH oxidase 2 (Homo sapiens) (P04839 whole entry, looked up): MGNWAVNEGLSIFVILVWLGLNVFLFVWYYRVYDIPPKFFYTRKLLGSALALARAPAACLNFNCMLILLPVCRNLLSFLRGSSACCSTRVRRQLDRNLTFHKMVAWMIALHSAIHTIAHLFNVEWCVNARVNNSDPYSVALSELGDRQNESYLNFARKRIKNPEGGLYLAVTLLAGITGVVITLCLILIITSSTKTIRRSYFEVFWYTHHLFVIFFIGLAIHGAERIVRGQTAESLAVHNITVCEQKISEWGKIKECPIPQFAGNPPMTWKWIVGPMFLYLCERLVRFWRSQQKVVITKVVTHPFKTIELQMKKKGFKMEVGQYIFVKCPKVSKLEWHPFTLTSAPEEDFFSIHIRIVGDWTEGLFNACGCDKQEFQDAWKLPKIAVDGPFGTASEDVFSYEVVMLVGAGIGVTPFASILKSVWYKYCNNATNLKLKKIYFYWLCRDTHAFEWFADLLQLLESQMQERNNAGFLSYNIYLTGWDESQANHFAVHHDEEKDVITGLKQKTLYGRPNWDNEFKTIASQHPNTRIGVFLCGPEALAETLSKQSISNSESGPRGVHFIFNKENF
# Chain of NADPH oxidase 4 (Homo sapiens) (Q9NPH5 whole entry, looked up): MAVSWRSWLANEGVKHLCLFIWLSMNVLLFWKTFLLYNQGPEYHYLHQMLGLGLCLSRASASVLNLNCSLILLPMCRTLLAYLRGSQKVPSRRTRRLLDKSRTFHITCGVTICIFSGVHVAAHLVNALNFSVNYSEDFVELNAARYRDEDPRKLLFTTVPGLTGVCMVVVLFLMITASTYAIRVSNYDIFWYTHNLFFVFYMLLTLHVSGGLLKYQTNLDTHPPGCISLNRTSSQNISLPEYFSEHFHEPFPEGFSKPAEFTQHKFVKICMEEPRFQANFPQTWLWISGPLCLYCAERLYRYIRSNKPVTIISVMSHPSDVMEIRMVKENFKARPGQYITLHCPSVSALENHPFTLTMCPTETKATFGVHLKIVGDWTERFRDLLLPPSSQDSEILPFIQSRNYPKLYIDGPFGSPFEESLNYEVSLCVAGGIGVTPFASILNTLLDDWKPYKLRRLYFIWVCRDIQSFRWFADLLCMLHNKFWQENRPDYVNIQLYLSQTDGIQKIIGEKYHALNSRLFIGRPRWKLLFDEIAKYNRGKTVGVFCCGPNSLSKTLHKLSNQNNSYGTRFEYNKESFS
Structure (SMILES),z-score [1],composite z-score [2],z-score [3],z-score [4],z-score [5],z-score [6],z-score [7],z-score [8],z-score [9],z-score [10]
C=C(COC)C(=O)CC[C@H](OC(C)=O)c1ccc(CO)o1,0.82 (inactive),-0.0061,0.421 (inactive),0.112 (inactive),-0.0728 (inactive),-1.12 (inactive),0.555,-1.04 (inactive),-0.207 (inactive),-1.31
C=CCOC(=O)[C@@H]1[C@H]2C(=O)O[C@H](c3ccccc3)[C@H](c3ccccc3)N2[C@H](c2ccc(OCCOC(=O)[C@@H]3C[C@@H]4C(=O)N[C@@H](CC(C)C)C(=O)N4[C@@H]3c3ccc(O)cc3)cc2)[C@@]12C(=O)Nc1ccc(I)cc12,0.928 (inactive),1.58,1.5 (inactive),0.9 (inactive),4.25 (inactive),0.718 (inactive),0.0764,0.485 (inactive),0.64 (inactive),0.839
CCOC(=O)C1=CCC(c2ccncc2)N(S(=O)(=O)c2ccc(C)cc2)C1 (stereo not given),0.149 (inactive),0.13,4.24 (inactive),1.29 (inactive),0.488 (inactive),0.953 (inactive),-0.0707,0.168 (inactive),0.432 (inactive),0.0402
C=CCNC(=O)[C@@H]1[C@H]2C(=O)O[C@H](c3ccccc3)[C@H](c3ccccc3)N2[C@H](c2ccc(O)cc2)[C@@]12C(=O)N(C(=O)OCCOC)c1ccc(C#CCC(C(=O)OC)C(=O)OC)cc12,1.17 (inactive),0.0026,2.41 (inactive),0.225 (inactive),-0.451 (inactive),0.393 (inactive),0.0945,0.932 (inactive),0.584 (inactive),0.831
C=C(COC)C(=O)CC[C@H](OC(C)=O)c1ccccc1OCCO,0.618 (inactive),-0.176,1.91 (inactive),-0.291 (inactive),0.537 (inactive),-1.49 (inactive),1.2,-1.57 (inactive),0.456 (inactive),-1.41
C=CCNC(=O)[C@@H]1[C@H]2C(=O)O[C@H](c3ccccc3)[C@H](c3ccccc3)N2[C@H](c2ccc(O)cc2)[C@@]12C(=O)Nc1ccc(C#CC3=CCCCC3)cc12,-0.396 (inactive),1.56,1.71 (inactive),0.959 (inactive),-0.587 (inactive),1.08 (inactive),-0.424,1.51 (inactive),0.391 (inactive),0.578
C=CC[C@@]1(C(=O)NCCCOC)N=C(c2ccc(OCCCO)cc2)O[C@@H]1c1ccccc1CN=[N+]=[N-],1.14 (inactive),0.607,22.3 (active),2.5 (inactive),0.493 (inactive),-1.34 (inactive),0.812,-0.477 (inactive),0.648 (inactive),-0.274
CCCCN1CC=CC23O[C@@H]4/C=C\CCCOC(=O)C4[C@H]2C(=O)N(CCCCCCO)[C@@H]3C1=O (stereo not given in full),2.36 (inactive),0.0927,1.81 (inactive),-0.88 (inactive),-0.75 (inactive),-0.945 (inactive),3.08,0.873 (inactive),0.0146 (inactive),1.84
COC(=O)[C@@]1(Cc2ccc(F)cc2)[C@H]2c3cc(C(=O)N(C)C)n(Cc4ccc(C(F)(F)F)nc4)c3C[C@H]2CN1C(=O)c1ccccc1,-1 (inactive),0.589,1.93 (inactive),0.844 (inactive),0.893 (inactive),0.987 (inactive),-0.0002,0.267 (inactive),0.32 (inactive),0.568
C=CCNC(=O)[C@H]1[C@@H]2C(=O)O[C@@H](c3ccccc3)[C@@H](c3ccccc3)N2[C@@H](c2ccc(O)cc2)[C@]12C(=O)N(C(=O)OCCOC)c1ccc(C#Cc3ccc(OC)cc3)cc12,-0.983 (inactive),0.216,2.57 (inactive),1.28 (inactive),-0.829 (inactive),0.0195 (inactive),-0.376,1.62 (inactive),0.725 (inactive),1.13
CC1(C)OB(/C=C\CC(OC(=O)c2ccncc2)c2ccccc2)OC1(C)C (stereo not given),-0.318 (inactive),1.24,0.777 (inactive),-0.854 (inactive),-0.66 (inactive),-0.678 (inactive),-0.119,-2.45 (inactive),0.637 (inactive),-5.03
COCCOC(=O)N1C(=O)[C@@]2(c3cc(C#CC4=CCCCC4)ccc31)[C@H](C(=O)N1CCCCCCC1)[C@H]1C(=O)O[C@H](c3ccccc3)[C@H](c3ccccc3)N1[C@@H]2c1ccccc1OCCO,0.857 (inactive),1.11,0.951 (inactive),1.01 (inactive),-0.249 (inactive),0.413 (inactive),0.526,-0.129 (inactive),0.322 (inactive),0.0795
O=C(O)C1=CC[C@H]2C(=O)N(c3ccccc3)C(=O)[C@@H]12,-0.569 (inactive),0.348,0.61 (inactive),1.11 (inactive),-0.803 (inactive),0.707 (inactive),-1,0.536 (inactive),-0.267 (inactive),-0.253
COC(=O)C[C@H]1O[C@]2(C(=O)N(C)c3ccccc32)[C@@H](C)[C@@H]1[Si](C)(C)c1ccccc1,-0.297 (inactive),0.151,1.48 (inactive),0.405 (inactive),1.1 (inactive),0.0591 (inactive),0.252,0.767 (inactive),0.176 (inactive),-1.11
O=C(c1ccccc1)N1Cc2ccccc2C[C@@]2(N=C(c3ccc(OCCCO)cc3)O[C@H]2c2ccccc2)C1=O,-0.702 (inactive),0.149,6.6 (inactive),1.66 (inactive),2.54 (inactive),0.937 (inactive),-0.221,1.21 (inactive),-0.172 (inactive),-0.693
C#CCN(C(=O)OC(C)(C)C)[C@H](CO)c1ccccc1,-1.15 (inactive),-0.0536,1.57 (inactive),-0.0352 (inactive),-0.195 (inactive),0.133 (inactive),0.137,0.441 (inactive),0.469 (inactive),0.745
CC(C)Cc1ccc(CN2CC[C@@H](NC(=O)c3ccccc3)C2)cc1,-0.55 (inactive),-0.147,1.57 (inactive),1.11 (inactive),1.23 (inactive),0.33 (inactive),0.0681,-0.29 (inactive),-0.413 (inactive),-2.41
O=C(CS)NCCCCCCNC(=O)[C@H]1C[C@H]2C(=O)NCC(=O)N2[C@H]1c1cccc(OCCO)c1,0.838 (inactive),0.0797,2.16 (inactive),-0.151 (inactive),-1.92 (inactive),-1.36 (inactive),0.21,2.14 (inactive),1.22 (inactive),0.769
COc1ccc(CCNC(=O)[C@@H]2c3ccccc3C(=O)N(C(C)C)[C@H]2c2ccc(CO)cc2)cc1,1.73 (inactive),-0.27,3.24 (inactive),0.785 (inactive),1.3 (inactive),0.376 (inactive),0.307,-0.219 (inactive),0.821 (inactive),0.338
CC(C)[Si]1(C(C)C)OCc2cc(-c3ccc(-c4ccc(Cl)c(Cl)c4)o3)nc(-c3ccc(Oc4ccccc4)cc3)c21,-1.08 (inactive),-0.21,1.88 (inactive),0.352 (inactive),0.0032 (inactive),0.533 (inactive),-0.203,-4.58 (inactive),0.169 (inactive),-1.54
COC(=O)C1=CC(CCCO)=CC(c2ccc(CN3CCCC3)cc2)N(C)C=C1C(=O)OC (stereo not given),0.265 (inactive),0.212,1.77 (inactive),0.422 (inactive),0.587 (inactive),0.155 (inactive),-0.387,0.452 (inactive),0.225 (inactive),0.463
COc1ccc(C(O)C2C=CC3C(=O)N(C)C(=O)C3N2Nc2ccccc2)cc1 (stereo not given),-0.485 (inactive),0.211,0.929 (inactive),0.865 (inactive),0.213 (inactive),0.973 (inactive),-0.423,-1.26 (inactive),-2.67 (inactive),-1.96
COC(=O)[C@@]1(Cc2ccc(F)cc2)[C@H]2c3cc(C(=O)N4CCCC4)n(C[C@H](O)CO)c3C[C@H]2CN1C(=O)c1ccccc1,-1.62 (inactive),0.873,1.41 (inactive),0.542 (inactive),0.396 (inactive),0.668 (inactive),-0.0929,0.709 (inactive),-0.364 (inactive),-2.49
COCCOC(=O)N1C(=O)[C@@]2(c3cc(C#CC4=CCCCC4)ccc31)[C@H](c1ccc(O)cc1)N1[C@H](c3ccccc3)[C@H](c3ccccc3)OC(=O)[C@H]1[C@@H]2C(=O)N1CCc2cc(OC)c(OC)cc2C1,-0.164 (inactive),0.0355,0.751 (inactive),0.394 (inactive),-6.44 (inactive),0.0991 (inactive),-0.294,1.48 (inactive),1.04 (inactive),1.03
COc1ccc(NN2C(C(O)c3ccc(F)cc3)C=CC3C(=O)N(C4CCCCC4)C(=O)C32)cc1 (stereo not given),-1.24 (inactive),0.0561,5.76 (inactive),1.42 (inactive),0.37 (inactive),0.856 (inactive),-0.54,-1.73 (inactive),-3.25 (inactive),-1.23
C=CCOC(=O)[C@H]1[C@@H]2C(=O)O[C@@H](c3ccccc3)[C@@H](c3ccccc3)N2[C@@H](c2ccc(OCCOC(=O)[C@H]3C[C@H]4C(=O)NCC(=O)N4[C@H]3c3cccc(OCCO)c3)cc2)[C@]12C(=O)Nc1ccc(I)cc12,0.0133 (inactive),1.31,5.17 (inactive),2.48 (inactive),0.939 (inactive),1.58 (inactive),0.58,1.71 (inactive),0.956 (inactive),1.4
